Experimental data taken from publication PMC10726135, “HNF4α isoforms regulate the circadian balance between carbohydrate and lipid metabolism in the liver”.
Whole data set: some 18,000 sequences, median “log2 normalized intensity” near 0.39, cut for the highest 2% near 6.6. What follows is part of a selection rich in the highest values, with near analogues and random picks from the rest.

target: T1, HNF4alpha2 (COS-7 nuclear extract) (Homo sapiens, UniProt P41235 1-474); assay: protein-binding microarray; COS-7 nuclear extract on double-stranded Agilent 4x180k PBM; binding buffer, salt, pH and temperature not given in the material; high values mean tight binding; details: chain copies: 2; label: 3' end of strand 1 on the slide; dsDNA, one strand shown
T1 sequence: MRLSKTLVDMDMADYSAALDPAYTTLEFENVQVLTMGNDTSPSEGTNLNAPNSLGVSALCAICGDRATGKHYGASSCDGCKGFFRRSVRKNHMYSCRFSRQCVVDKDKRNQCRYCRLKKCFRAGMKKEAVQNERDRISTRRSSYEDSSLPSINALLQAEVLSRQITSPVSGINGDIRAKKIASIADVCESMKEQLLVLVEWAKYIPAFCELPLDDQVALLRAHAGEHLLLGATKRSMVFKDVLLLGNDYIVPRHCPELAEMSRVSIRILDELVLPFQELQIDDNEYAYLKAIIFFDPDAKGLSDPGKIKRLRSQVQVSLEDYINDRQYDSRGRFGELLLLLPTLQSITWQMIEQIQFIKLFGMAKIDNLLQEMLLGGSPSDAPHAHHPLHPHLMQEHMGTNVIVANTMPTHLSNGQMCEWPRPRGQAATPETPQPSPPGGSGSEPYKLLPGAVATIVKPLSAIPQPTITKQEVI
Procedure, shortened: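 Using CaPO4, COS-7 cells were transiently transfected with a human HNF4α isoform expression vector, and their nuclear extracts were applied to a custom Agilent SurePrint G3 4x180k double-stranded oligonucleotide array (~60 nt; ~44,000 test sequences in quadruplicate). Bound HNF4α was imaged at 2-µm resolution with an Agilent G2565CA scanner. Agilent software supplied the background-corrected, normalized gProcessedSignal that serves as the binding signal.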

Sequence | binding signal [log2 normalized intensity]
TCTGGTGCCAAGGAGCCTCTGCAACCTTTGGCCTAGGGAGATTAGAGTATCGGTCGA | 2.46
GGGGAGGTCAACCAGGGAAATTACCCTCTAGCCTAGGGAGATTAGAGTATCGGTCGA | -0.241
TTTGTTGCCTCTTTTCTGCTTTTGGAATTTGCCTAGGGAGATTAGAGTATCGGTCGA | 2.71
CTCAGGTCAGGGAAGACTGATAAGAAAACTGCCTAGGGAGATTAGAGTATCGGTCGA | -0.891
TTTGGTGAGGCCCCAGTGTCAATTCTCATTGCCTAGGGAGATTAGAGTATCGGTCGA | 1.82
CACCAGAAAAATGTACATGTGCAAAAGCACGCCTAGGGAGATTAGAGTATCGGTCGA | 0.628
AGCCTCTATGTCAGGCCATTTCACCTTTGCGCCTAGGGAGATTAGAGTATCGGTCGA | 3.72
CAAAGTCCGCTTGCCTGAGGGTCATGACTAGCCTAGGGAGATTAGAGTATCGGTCGA | 2.26
CACTGAGATAAAAATGGCCAAAGGTTGCCAGCCTAGGGAGATTAGAGTATCGGTCGA | 2.09
TTGGACTTTGGTCATCCTTTACTTTCCCAAGCCTAGGGAGATTAGAGTATCGGTCGA | 5.18
AGGCAGTCTGTTGACCTTTGGCCAAGGGCAGCCTAGGGAGATTAGAGTATCGGTCGA | 7.73
AGAGCAATCATGGGCCCACAGATGATCAAAGCCTAGGGAGATTAGAGTATCGGTCGA | -0.805
GTATCTAATCTCAGATATGCTAATTAACCCGCCTAGGGAGATTAGAGTATCGGTCGA | 1.79
TCGAATGGTATGCTAGAGTACTTGGACTTTGCCTAGGGAGATTAGAGTATCGGTCGA | 6.9
GGTCCTAAGACTAACCTTTGACCATCCACGGCCTAGGGAGATTAGAGTATCGGTCGA | 5.96
GACTTTGGTTGGATTTCTTGGCTTCTCTTGGCCTAGGGAGATTAGAGTATCGGTCGA | 1.04
GTATCTCTTCGCCTTGCTTATCTGGGAGGGGCCTAGGGAGATTAGAGTATCGGTCGA | -0.214
AGTCTAACTTTGGACTTTTATGTTAAGATCGCCTAGGGAGATTAGAGTATCGGTCGA | 2.25
TCCCTTGCTCCACCCTTCTATCCCCTTATCGCCTAGGGAGATTAGAGTATCGGTCGA | 2.8
ACTACCTCTTTAGGCTGGACTCTGACCCATGCCTAGGGAGATTAGAGTATCGGTCGA | 6.75
CACCCAGAACTTTGACCGTTTGATTATTTGGCCTAGGGAGATTAGAGTATCGGTCGA | 2.56
CACCTTCTTCCTAGGCAATCCCATGACCTTGCCTAGGGAGATTAGAGTATCGGTCGA | 3.25
TCTTAACATCAGAAGTTGGACTTTGTACATGCCTAGGGAGATTAGAGTATCGGTCGA | 9.62
TTCCACCTGGAATGCACTTGTTCCGGATAGGCCTAGGGAGATTAGAGTATCGGTCGA | 1.11
GCTGACCTTTGGTCTAAACCTACTTAGATCGCCTAGGGAGATTAGAGTATCGGTCGA | 4.25

Sequence | binding signal [log2 normalized intensity]
ATGCCCCATGGTAAGAACTACAGTTGACCTGCCTAGGGAGATTAGAGTATCGGTCGA | 4.18
CATGGGTCTCTTCCTCAGTTTGTTCTTGGGGCCTAGGGAGATTAGAGTATCGGTCGA | 1.18
GATCCAAAAGACCCAGGTGTGTTGCAACTTGCCTAGGGAGATTAGAGTATCGGTCGA | 0.84
AAGATTTATCAGGTCTTTCTTTCAGAACAGGCCTAGGGAGATTAGAGTATCGGTCGA | 0.622
CGGGAGGCAAGATAAGGGTAATCACCCCCAGCCTAGGGAGATTAGAGTATCGGTCGA | 2.34
AAAGAGATTGGACTTTGGCCTGTGAATCCAGCCTAGGGAGATTAGAGTATCGGTCGA | 8.37
CTCTTTTCTTTGTACCGTATTTCAGACCACGCCTAGGGAGATTAGAGTATCGGTCGA | 2.19
TGATAAGCAAGATGACTTTGGTCTAGACACGCCTAGGGAGATTAGAGTATCGGTCGA | 0.829
AGGACTTTGGACCGTCTTGTGGATCCTTGGGCCTAGGGAGATTAGAGTATCGGTCGA | 4.73
TGATAGCCATCTGGTGGACTTTGCTCTGCTGCCTAGGGAGATTAGAGTATCGGTCGA | 7.44
CTCAAGTGACCTTTGACCTCTGGCCTTTGCGCCTAGGGAGATTAGAGTATCGGTCGA | 10.2
CTATGGAACATGGACTTTGAACCTCTCTTCGCCTAGGGAGATTAGAGTATCGGTCGA | 8.15
CCCTCGACCTTTGCCCTCCATAAGGGGGAGGCCTAGGGAGATTAGAGTATCGGTCGA | 6.24
CCTCCAGGGAGGGGAGAGGGGGTTAAAGGTGCCTAGGGAGATTAGAGTATCGGTCGA | 1.22
GTAAACACAGACTTTGGAATCACAATGATAGCCTAGGGAGATTAGAGTATCGGTCGA | 1.97
TACATTGAACTTTGAACACCTCTTCTTTCTGCCTAGGGAGATTAGAGTATCGGTCGA | 4.75
GGAGTGACCCTGGGAGCAAAGGTCAAGAGTGCCTAGGGAGATTAGAGTATCGGTCGA | 6.55
TTCATTCTTTAAGGACCACATCAAAGGTCAGCCTAGGGAGATTAGAGTATCGGTCGA | 4.7
ATGTTAGTCTTGAGTCCCAAAGTCCAAAGGGCCTAGGGAGATTAGAGTATCGGTCGA | 5.42
TTGAAGCAGAGTGTCCCATATCACATTTTAGCCTAGGGAGATTAGAGTATCGGTCGA | 0.955
CTTTTTGACCTTGCAGTGGCAAGGCAAAAGGCCTAGGGAGATTAGAGTATCGGTCGA | 1.56
CTTTTCTGCTTTTGGAATTTGACCTCATTTGCCTAGGGAGATTAGAGTATCGGTCGA | 6.91
GTGGGAGAAAGCTTTGGACTTTGGGCTGTGGCCTAGGGAGATTAGAGTATCGGTCGA | 5.72
CGGGTCAGCAGGGCACCGCCTCCACACCCCGCCTAGGGAGATTAGAGTATCGGTCGA | 1.59
TCCTATTCGGTGCTGACCTTTGTTCACATTGCCTAGGGAGATTAGAGTATCGGTCGA | 5.89
